This is an account of results in ChEMBL document CHEMBL5724796, “Tm Shift (DSF) assay results for EUbOPEN Chemogenomics Library” (2024).

Settings in all cases: Compound concentration 20.0 uM
The target in assay [1] is Tyrosine-protein kinase ABL1 (Homo sapiens) (UniProt P00519).
Assay [2] has as its target Bromodomain-containing protein 4 (Homo sapiens) (UniProt O60885).
Assay [3] deals with Cyclin-dependent kinase 2 (Homo sapiens) (UniProt P24941).
The target of assay [4] is Casein kinase I isoform delta (Homo sapiens) (UniProt P48730).
Chain of Casein kinase I isoform delta (Homo sapiens) (P48730 whole entry, looked up, canonical isoform): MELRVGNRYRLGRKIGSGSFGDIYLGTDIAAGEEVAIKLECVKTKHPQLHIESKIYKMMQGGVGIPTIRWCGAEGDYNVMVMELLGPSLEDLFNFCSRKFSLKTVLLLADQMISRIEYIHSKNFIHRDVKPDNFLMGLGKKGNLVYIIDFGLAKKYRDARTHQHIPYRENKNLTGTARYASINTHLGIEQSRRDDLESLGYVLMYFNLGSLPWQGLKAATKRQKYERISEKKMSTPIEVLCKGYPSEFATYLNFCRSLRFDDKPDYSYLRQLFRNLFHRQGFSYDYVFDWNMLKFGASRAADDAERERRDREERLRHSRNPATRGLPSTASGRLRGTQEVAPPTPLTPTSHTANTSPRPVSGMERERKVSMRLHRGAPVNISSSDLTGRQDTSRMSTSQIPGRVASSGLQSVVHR
For assay [5], the target named is Glycogen synthase kinase-3 beta (Homo sapiens) (UniProt P49841).
Chain of Glycogen synthase kinase-3 beta (Homo sapiens) (P49841 whole entry, looked up): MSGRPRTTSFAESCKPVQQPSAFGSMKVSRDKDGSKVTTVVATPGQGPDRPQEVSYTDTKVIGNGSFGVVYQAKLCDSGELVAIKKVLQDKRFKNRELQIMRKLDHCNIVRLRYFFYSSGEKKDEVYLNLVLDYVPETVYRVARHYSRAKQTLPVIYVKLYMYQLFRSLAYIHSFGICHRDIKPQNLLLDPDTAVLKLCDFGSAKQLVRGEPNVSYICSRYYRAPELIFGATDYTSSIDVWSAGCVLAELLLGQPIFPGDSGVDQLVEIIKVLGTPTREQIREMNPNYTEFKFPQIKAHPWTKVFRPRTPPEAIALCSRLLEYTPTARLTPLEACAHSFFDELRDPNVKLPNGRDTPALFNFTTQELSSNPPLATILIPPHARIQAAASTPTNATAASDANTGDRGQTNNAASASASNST
The target in assay [6] is Mitogen-activated protein kinase 1 (Homo sapiens) (UniProt P28482).
Chain of Mitogen-activated protein kinase 1 (Homo sapiens) (P28482 whole entry): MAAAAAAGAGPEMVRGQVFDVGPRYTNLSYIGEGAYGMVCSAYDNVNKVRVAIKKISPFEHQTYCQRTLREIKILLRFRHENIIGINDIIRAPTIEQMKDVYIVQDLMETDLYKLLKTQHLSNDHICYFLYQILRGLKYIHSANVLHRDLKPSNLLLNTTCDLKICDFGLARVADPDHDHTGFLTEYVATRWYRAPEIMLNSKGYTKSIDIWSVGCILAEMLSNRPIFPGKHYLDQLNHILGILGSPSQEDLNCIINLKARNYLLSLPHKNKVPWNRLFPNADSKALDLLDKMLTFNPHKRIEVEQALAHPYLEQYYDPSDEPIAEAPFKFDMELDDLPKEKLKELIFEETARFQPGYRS
The target in assay [7] is T1, Aurora kinase A (Homo sapiens) (UniProt O14965).
T1 sequence (whole entry): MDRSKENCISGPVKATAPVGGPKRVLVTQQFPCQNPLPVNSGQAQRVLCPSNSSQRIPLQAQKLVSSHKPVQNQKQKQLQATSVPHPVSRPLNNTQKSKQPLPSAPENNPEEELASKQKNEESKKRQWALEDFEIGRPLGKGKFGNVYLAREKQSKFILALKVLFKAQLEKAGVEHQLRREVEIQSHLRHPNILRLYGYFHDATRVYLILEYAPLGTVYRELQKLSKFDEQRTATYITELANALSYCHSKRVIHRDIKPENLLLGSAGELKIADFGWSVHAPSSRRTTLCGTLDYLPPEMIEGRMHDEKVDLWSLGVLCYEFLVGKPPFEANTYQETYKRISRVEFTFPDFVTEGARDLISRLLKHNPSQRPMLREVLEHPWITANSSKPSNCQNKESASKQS

Assay [8] deals with T2, Transcription intermediary factor 1-alpha (Homo sapiens) (UniProt O15164).
T2 sequence (whole entry): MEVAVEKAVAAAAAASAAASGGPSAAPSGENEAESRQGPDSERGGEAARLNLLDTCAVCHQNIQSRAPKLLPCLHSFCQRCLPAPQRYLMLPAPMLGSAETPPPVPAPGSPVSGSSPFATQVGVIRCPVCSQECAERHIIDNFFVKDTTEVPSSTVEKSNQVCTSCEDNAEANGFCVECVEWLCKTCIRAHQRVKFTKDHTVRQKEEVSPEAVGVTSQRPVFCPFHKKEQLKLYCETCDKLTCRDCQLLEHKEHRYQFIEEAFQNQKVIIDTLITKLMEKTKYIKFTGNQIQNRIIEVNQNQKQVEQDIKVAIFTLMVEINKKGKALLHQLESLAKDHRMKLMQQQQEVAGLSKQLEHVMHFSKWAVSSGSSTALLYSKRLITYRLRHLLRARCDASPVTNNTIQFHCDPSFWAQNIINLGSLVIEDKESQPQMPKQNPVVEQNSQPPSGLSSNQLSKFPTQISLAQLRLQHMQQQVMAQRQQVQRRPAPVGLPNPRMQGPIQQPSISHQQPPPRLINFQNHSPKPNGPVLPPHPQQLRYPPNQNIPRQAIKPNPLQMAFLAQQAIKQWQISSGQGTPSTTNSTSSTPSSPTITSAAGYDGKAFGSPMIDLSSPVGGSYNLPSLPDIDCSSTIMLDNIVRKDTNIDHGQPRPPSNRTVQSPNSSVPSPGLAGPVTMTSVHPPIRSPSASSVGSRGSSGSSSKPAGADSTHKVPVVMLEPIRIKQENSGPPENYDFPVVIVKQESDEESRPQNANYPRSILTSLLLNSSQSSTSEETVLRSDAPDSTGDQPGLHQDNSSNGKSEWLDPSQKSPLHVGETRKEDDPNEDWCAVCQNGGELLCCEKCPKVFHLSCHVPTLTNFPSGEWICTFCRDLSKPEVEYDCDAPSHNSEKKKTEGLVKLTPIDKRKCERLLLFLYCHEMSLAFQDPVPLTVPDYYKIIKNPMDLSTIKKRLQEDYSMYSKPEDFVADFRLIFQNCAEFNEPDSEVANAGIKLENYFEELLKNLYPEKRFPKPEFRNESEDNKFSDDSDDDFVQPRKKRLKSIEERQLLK

Chain of Tyrosine-protein kinase ABL1 (Homo sapiens) (P00519 whole entry): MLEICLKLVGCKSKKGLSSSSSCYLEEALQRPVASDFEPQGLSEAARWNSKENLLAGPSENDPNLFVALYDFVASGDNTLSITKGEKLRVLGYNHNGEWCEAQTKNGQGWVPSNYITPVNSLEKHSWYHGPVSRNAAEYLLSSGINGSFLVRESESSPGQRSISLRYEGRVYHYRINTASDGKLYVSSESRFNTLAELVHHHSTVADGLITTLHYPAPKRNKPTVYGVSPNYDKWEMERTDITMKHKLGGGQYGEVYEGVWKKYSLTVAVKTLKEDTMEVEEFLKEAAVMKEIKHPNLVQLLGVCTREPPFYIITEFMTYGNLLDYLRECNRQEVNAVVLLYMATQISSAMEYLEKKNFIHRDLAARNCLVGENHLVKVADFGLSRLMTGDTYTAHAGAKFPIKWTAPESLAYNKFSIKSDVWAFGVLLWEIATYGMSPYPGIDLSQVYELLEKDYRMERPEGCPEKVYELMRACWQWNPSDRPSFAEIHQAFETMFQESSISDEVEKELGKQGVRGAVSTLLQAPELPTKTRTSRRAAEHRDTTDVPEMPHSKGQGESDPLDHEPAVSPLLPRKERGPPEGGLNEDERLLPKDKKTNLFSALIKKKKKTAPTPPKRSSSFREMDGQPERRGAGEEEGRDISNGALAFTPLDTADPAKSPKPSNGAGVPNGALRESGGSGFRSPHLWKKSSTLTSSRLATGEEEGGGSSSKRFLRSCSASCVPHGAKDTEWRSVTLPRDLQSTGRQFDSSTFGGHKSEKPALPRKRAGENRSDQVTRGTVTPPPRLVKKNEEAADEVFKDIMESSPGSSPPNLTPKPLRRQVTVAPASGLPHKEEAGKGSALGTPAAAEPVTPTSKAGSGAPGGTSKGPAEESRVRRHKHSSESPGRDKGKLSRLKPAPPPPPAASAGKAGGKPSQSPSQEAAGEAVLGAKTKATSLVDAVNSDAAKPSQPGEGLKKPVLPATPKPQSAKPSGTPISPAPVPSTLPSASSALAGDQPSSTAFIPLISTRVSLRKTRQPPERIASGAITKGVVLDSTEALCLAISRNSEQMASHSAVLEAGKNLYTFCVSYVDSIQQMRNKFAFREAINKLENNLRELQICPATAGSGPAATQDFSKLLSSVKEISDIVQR

As usually defined, the ΔTm is the shift of the melting midpoint relative to a reference. Turning to `COc1ccc(N(C(=O)Oc2c(C)cccc2C)c2ccnc(Nc3ccc(N4CCN(C)CC4)cc3)n2)c(OC)c1`, the ΔTm in assay [1] was 9.28 °C; in assay [2], -0.9 °C; in assay [3], 0.75 °C; in assay [4], 0.09 °C; in assay [5], 1.59 °C; in assay [6], 0.08 °C. Also, the figures for the ΔTm in assay [7] and in assay [8] were 0.66 °C and -0.91 °C, respectively.
For the compound `CNC(=O)c1cc(C(=O)NC2CC2)cn(Cc2ccccc2)c1=O`, the ΔTm in assay [1] is 0.09 °C; in assay [2] it was -0.92 °C; in assay [3] it was 0.1 °C; in assay [4] it was -0.13 °C; in assay [5], -0.62 °C; in assay [6] it was 0.15 °C. The ΔTm in assay [7] is -2.45 °C; in assay [8], 0.41 °C.
Turning to `C[C@]12CC[C@@H]3c4ccc(O)cc4C[C@@H](CCCCCCCCC[S+]([O-])CCCC(F)(F)C(F)(F)F)[C@H]3[C@@H]1CC[C@@H]2O` (stereo not given in full), the ΔTm in assay [1] is -4.09 °C; in assay [2], -2.93 °C; in assay [3] it was 0 °C; in assay [4], -4.77 °C; in assay [5], 0.72 °C; in assay [6] it was -12 °C. For the same compound, the ΔTm in assay [7] is -0.16 °C.
`CCOC(=O)c1ccc(-c2ccc(OC(=O)N(C)Cc3cccc(-c4ccncc4)c3)cc2)cc1`: the shift in melting temperature (ΔTm) in assay [1] was 1.38 °C; in assay [2], -2.49 °C; in assay [3] it was 0.29 °C; in assay [4], -0.29 °C; in assay [5] it was -4.12 °C; in assay [6], 0.21 °C. In addition, the shift in melting temperature (ΔTm) was -1.65 °C in assay [7] and -0.65 °C in assay [8].
For the compound `O=C1C(P(=O)(O)O)CC(O)N1O` (stereo not given), the ΔTm was 0.12 °C in assay [1]; 0.66 °C in assay [2]; -0.03 °C in assay [3]; -0.38 °C in assay [4]; -0.77 °C in assay [5]; 0.16 °C in assay [6]. In addition, the ΔTm in assay [7] was -2.18 °C; in assay [8] it was -0.46 °C.
Take `COc1cn(-c2ccc(-n3cccn3)cc2F)nc(-c2ccnn2-c2ccccc2)c1=O`: the ΔTm was found to be 0.53 °C in assay [1]; 0.2 °C in assay [2]; 1.24 °C in assay [3]; 0.13 °C in assay [4]; 0.96 °C in assay [5]; 0.22 °C in assay [6]. Also, the ΔTm was -1.86 °C in assay [7] and -0.41 °C in assay [8].
In the case of `O=C(NCCCCc1ccccc1)n1c(=O)oc2cc(-c3ccc(F)cc3)ccc21`, the ΔTm in assay [1] is 0.52 °C; in assay [2] it was -2.75 °C; in assay [3] it was 0.86 °C; in assay [4] it was -0.19 °C; in assay [5], 0.3 °C; in assay [6], 0.07 °C. Also, the ΔTm is -1.29 °C in assay [7] and 0.81 °C in assay [8].
As for `COc1ccc(C(CN(C)C)C2(O)CCCCC2)cc1` (stereo not given), the ΔTm in assay [1] was 0.51 °C; in assay [2], -2.55 °C; in assay [3], -0.01 °C; in assay [4], -0.1 °C; in assay [5] it was -0.27 °C; in assay [6], 0.12 °C. For the same compound, the ΔTm was -1.68 °C in assay [7] and -0.25 °C in assay [8].
For the compound `C(=C\c1ccccc1)/CN1CCN(CCOC(c2ccccc2)c2ccccc2)CC1`, the ΔTm in assay [1] was 0.28 °C; in assay [2], -3.78 °C; in assay [3], -0.38 °C; in assay [4], -0.31 °C; in assay [5] it was -0.82 °C; in assay [6], 0.07 °C. In addition, the ΔTm is -2.65 °C in assay [7] and -2.32 °C in assay [8].
Regarding `O=C(N1CCCC[C@H]1Cc1ccccc1)n1cc(-c2ccc(-c3ccccc3)cc2)nn1`, the ΔTm in assay [1] is 0.09 °C; in assay [2], 5.42 °C; in assay [3], 0.51 °C; in assay [4], -0.09 °C; in assay [5], -2.39 °C; in assay [6] it was -0.72 °C. The ΔTm in assay [7] is -1.72 °C; in assay [8] it was 1.36 °C.
`COc1cc(C)[nH]c(=O)c1CNC(=O)c1c(C)n([C@H](C)C2CCOCC2)c2ccccc12`: the ΔTm in assay [1] was 0.28 °C; in assay [2], -1.94 °C; in assay [3] it was 0.11 °C; in assay [4], 0.07 °C; in assay [5], -0.59 °C; in assay [6], -0.18 °C. Further, the ΔTm in assay [7] was -0.23 °C; in assay [8], -0.56 °C.
Take `N#Cc1nc2c(nc1C#N)-c1ccccc1C2=NOCc1ccccc1`: the ΔTm is 0.19 °C in assay [1]; 1.2 °C in assay [2]; 3.11 °C in assay [3]; -0.93 °C in assay [4]; 0.13 °C in assay [5]; -0.23 °C in assay [6]. Further, the results for the ΔTm in assay [7] and in assay [8] were -1.52 °C and 1.99 °C, respectively.
For `CCCCCn1c(C)c(C(=O)c2cccc3ccccc23)c2ccccc21`, the ΔTm in assay [1] was 0.2 °C; in assay [2] it was -0.88 °C; in assay [3], 0.76 °C; in assay [4], 0.04 °C; in assay [5] it was -0.36 °C; in assay [6], 0.95 °C. Moreover, the shift in melting temperature (ΔTm) in assay [7] is -2.46 °C; in assay [8] it was 0.22 °C.
With `Cc1ccc(N2C(=O)/C(=C/C=C/c3ccco3)C(=O)NC2=S)cc1Cl`, the ΔTm in assay [1] was 0.75 °C; in assay [2], -2.47 °C; in assay [3], -0.73 °C; in assay [4] it was 0.31 °C; in assay [5], -1.52 °C; in assay [6] it was -1.33 °C. The ΔTm was -0.68 °C in assay [7] and -2.21 °C in assay [8].
As for `CS(=O)(=O)Nc1ccc(-c2coc3cc(OCc4cccc(C(=O)O)c4)ccc3c2=O)cc1`, the ΔTm in assay [1] was -0.03 °C; in assay [2] it was 0.08 °C; in assay [3], 0.07 °C; in assay [4] it was -0.49 °C; in assay [5], -0.46 °C; in assay [6] it was 0.64 °C. Moreover, the ΔTm in assay [7] was -0.26 °C; in assay [8], 0.89 °C.
Consider `O=[N+]([O-])c1cc(O)c(O)c([N+](=O)[O-])c1`, for which the ΔTm in assay [1] was 0.3 °C; in assay [2], 2.94 °C; in assay [3], 1.19 °C; in assay [4] it was -0.22 °C; in assay [5] it was -0.11 °C; in assay [6], 0.24 °C. The ΔTm in assay [7] worked out at 0.17 °C; in assay [8], 3.59 °C.
Consider `N#Cc1ccc([C@H]2CCCC[C@H]2O)cc1C(F)(F)F`, for which the ΔTm is 0.55 °C in assay [1]; -1.51 °C in assay [2]; 0.11 °C in assay [3]; 0.3 °C in assay [4]; -0.43 °C in assay [5]; -0.24 °C in assay [6]. In addition, the ΔTm in assay [7] was -1.09 °C; in assay [8], -1.04 °C.
Turning to `O=C(NNc1ccccn1)c1ccccn1`, the ΔTm in assay [1] is 0.12 °C; in assay [2] it was -1.77 °C; in assay [3] it was -0.03 °C; in assay [4] it was -0.33 °C; in assay [5], -0.62 °C; in assay [6], 0.17 °C. Also, the ΔTm is -0.43 °C in assay [7] and 0.92 °C in assay [8].
On to `CN1[C@@H]2CC[C@H]1C[C@@H](OC(c1ccc(F)cc1)c1ccc(F)cc1)C2`, for which the ΔTm in assay [1] was 0.58 °C; in assay [2] it was -2.87 °C; in assay [3] it was 0.08 °C; in assay [4], -0.16 °C; in assay [5] it was -0.54 °C; in assay [6] it was 0.11 °C. Besides, the ΔTm in assay [7] was -2.6 °C; in assay [8], -0.2 °C.
Consider `O=C1C(P(=O)(O)O)CCCN1O` (stereo not given), for which the ΔTm in assay [1] was 0.38 °C; in assay [2], -1.37 °C; in assay [3] it was 0.09 °C; in assay [4], -0.23 °C; in assay [5], -1.56 °C; in assay [6] it was 0.01 °C. Besides, the ΔTm in assay [7] is -2.37 °C; in assay [8], -0.05 °C.
Take `C/C(=N\NC(=O)c1cccc(S(=O)(=O)N2CCOCC2)c1)c1cc(Cl)ccc1O`: the ΔTm in assay [1] was 0.81 °C; in assay [2], -2.01 °C; in assay [3] it was 0.83 °C; in assay [4] it was 0.6 °C; in assay [5], 1.53 °C; in assay [6], 0.14 °C. For the same compound, the ΔTm in assay [7] was -0.56 °C; in assay [8], 2.31 °C.
With `COc1cc(O)c2c(c1)/C=C\C[C@H](O)[C@H](O)C(=O)/C=C\C[C@H](C)OC2=O`, the ΔTm in assay [1] is 6.88 °C; in assay [2] it was -0.9 °C; in assay [3], 0 °C; in assay [4], 0.3 °C; in assay [5] it was 0 °C; in assay [6], 0 °C. The ΔTm in assay [7] is 0 °C; in assay [8], -0.14 °C.
